From PubChem BioAssay (Tox21)
Inconclusive results are not listed. Activity calls are given as the source filed them. Unless noted, calls follow the shape of the dose curve; as a rule, active = well fitted curve in the direction sought with a large enough effect in the repeat runs; inconclusive = weak or mixed curves; inactive = no such curve, though single readings can be large; an effect the other way counts as inactive or inconclusive.

Columns and labels:
[1] = qHTS assay to identify small molecule antagonists of the estrogen related receptor (ERR) signaling pathway from Tox21 library - cell viability counter screen (AID 1224834); also: nearly all actives have a fitted effect of over 30% in size
In short: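 ERR reporter cells were plated 6 h before compound addition, then exposed to test compounds in DMSO for 17.5 h at 37 C. Viability was read as CellTiter-Fluor fluorescence after a 30-minute incubation at 37 C.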

[2] = target: Luciferin 4-monooxygenase (Photinus pyralis) (UniProt P08659); experiment: qHTS assay to identify small molecule inhibitors of firefly luciferase (AID 1224835); also: nearly all actives have a fitted effect of over 25% in size; also: potency is read from the fitted curve at half-maximal effect
Chain of Luciferin 4-monooxygenase (Photinus pyralis) (P08659 whole entry, looked up): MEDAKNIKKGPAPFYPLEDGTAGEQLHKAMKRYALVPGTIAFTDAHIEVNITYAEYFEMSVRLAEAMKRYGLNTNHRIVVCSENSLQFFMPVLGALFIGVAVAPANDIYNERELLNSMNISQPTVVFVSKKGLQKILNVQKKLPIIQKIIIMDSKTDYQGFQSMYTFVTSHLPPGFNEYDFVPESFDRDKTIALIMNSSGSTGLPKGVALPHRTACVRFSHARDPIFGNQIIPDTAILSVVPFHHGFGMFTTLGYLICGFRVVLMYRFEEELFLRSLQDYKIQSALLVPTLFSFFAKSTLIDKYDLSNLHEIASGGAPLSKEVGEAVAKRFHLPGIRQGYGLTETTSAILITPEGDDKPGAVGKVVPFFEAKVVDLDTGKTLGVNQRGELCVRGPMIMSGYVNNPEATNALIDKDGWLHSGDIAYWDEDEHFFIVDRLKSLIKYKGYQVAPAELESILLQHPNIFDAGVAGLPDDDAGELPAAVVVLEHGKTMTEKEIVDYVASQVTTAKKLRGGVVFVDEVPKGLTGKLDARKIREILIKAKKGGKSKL
In short: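 Quantitative HTS format; KM concentrations of both substrates. Purified P. pyralis FLuc activity quantified from luminescence images.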

[3] = qHTS assay to identify small molecule agonists of the constitutive androstane receptor (CAR) signaling pathway - cell viability counter screen (AID 1224836); also: nearly all actives have a fitted effect of over 45% in size
In short: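 Cells were seeded and incubated 4 hrs. Compounds were added across 15 concentrations together with PK11195 at 0.75 uM final. Plates were incubated 23 hrs at 37 C. CellTiter-Fluor was added and fluorescence measured.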

[4] = qHTS assay to identify small molecule antagonists of the constitutive androstane receptor (CAR) signaling pathway - cell viability counter screen (AID 1224837); also: nearly all actives have a fitted effect of over 45% in size
In short: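 HepG2 cells stably expressing hCAR and a CYP2B6-2.2kb reporter were plated and pre-incubated 4 hr at 37 C/5% CO2, then given compounds at 15 concentrations plus 50 nM CITCO (final). After 23 hr, viability was read by CellTiter-Fluor fluorescence.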

[5] = target: Nuclear receptor subfamily 1 group I member 3 (Homo sapiens) (UniProt Q14994); experiment: qHTS assay to identify small molecule antagonists of the constitutive androstane receptor (CAR) signaling pathway (AID 1224838); also: nearly all actives have a fitted effect of over 40% in size
Chain of Nuclear receptor subfamily 1 group I member 3 (Homo sapiens) (Q14994 whole entry, looked up): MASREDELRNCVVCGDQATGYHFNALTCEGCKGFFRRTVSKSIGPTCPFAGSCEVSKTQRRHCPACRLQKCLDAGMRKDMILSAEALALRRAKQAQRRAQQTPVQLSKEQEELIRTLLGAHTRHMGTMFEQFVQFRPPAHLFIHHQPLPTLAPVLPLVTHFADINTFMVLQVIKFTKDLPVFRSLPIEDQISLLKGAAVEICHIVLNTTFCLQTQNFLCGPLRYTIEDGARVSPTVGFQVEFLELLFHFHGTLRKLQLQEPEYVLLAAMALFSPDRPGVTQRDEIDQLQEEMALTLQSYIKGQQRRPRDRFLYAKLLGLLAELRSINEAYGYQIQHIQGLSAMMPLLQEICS
In short: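 HepG2 cells stably co-transfected with hCAR and a CYP2B6-2.2kb luciferase reporter were seeded 4 h before compound addition at 15 concentrations. Cells were stimulated with 50 nM CITCO (final) for 24 h at 37 C; luciferase luminescence was then read.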

[6] = target: Nuclear receptor subfamily 1 group I member 3 (Homo sapiens) (UniProt Q14994); experiment: qHTS assay to identify small molecule agonists of the constitutive androstane receptor (CAR) signaling pathway (AID 1224839); also: nearly all actives have a fitted effect of over 15% in size; also: potency is read from the fitted curve at half-maximal effect;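 as to activation: HepG2 cells stably carrying human CAR and a CYP2B6 luciferase reporter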
In short: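 Cells were plated and incubated 4 hrs, then dosed with compounds at 15 concentrations. PK11195 was added to 0.75 uM final. After 24 hrs at 37 C, luciferase luminescence was measured.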

[7] = qHTS assay to identify small molecule antagonists of the estrogen related receptor signaling pathway with the pleiotropic PPARgamma coactivator (PGC) from Tox21 10K library - cell viability counter screen (AID 1224840; active = well fitted cell-killing curve with a large enough effect in the repeat runs, not every such curve was filed as active; also: nearly all actives have a fitted effect of over 40% in size)
In short: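 PGC/ERR cells were seeded at 2,000 cells/well and left 6 hours at 37 C/5% CO2 before pin-tool addition of compounds in DMSO. After 17.5 hours at 37 C, CellTiter-Fluor was added and fluorescence read 30 minutes later.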

[8] = qHTS assay to identify small molecule antagonists of the estrogen related receptor signaling pathway with the pleiotropic PPARgamma coactivator (PGC) from Tox21 10K library (AID 1224841; call rule not given here; also: actives are mostly falling curves and most rising ones were filed inactive; nearly all actives have a fitted effect of over 50% in size)
In short: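 PGC/ERR reporter cells were seeded at 2,000 cells/well and held 6 hours at 37 C/5% CO2 before pin-tool addition of compounds in DMSO. After 18 hours at 37 C, One-Glo was added and luminescence read after 30 minutes at room temperature.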

[9] = qHTS assay to identify small molecule agonists of the estrogen related receptor signaling pathway with the pleiotropic PPARgamma coactivator (PGC) from Tox21 10K library (AID 1224842); also: nearly all actives have a fitted effect of over 15% in size; also: potency is read from the fitted curve at half-maximal effect
In short: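 PGC/ERR reporter cells (NTP line) were seeded 2,000 per well, rested 6 h at 37 C/5% CO2, then pin-dosed with compounds in DMSO for 18 h at 37 C; luciferase read by One-Glo luminescence after 30 min at room temperature.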

[10] = target: Thyrotropin receptor (Homo sapiens) (UniProt P16473); experiment: qHTS assay to identify small molecule agonists of the thyroid stimulating hormone receptor (TSHR) signaling pathway (AID 1224843; calls by dose curve; also: nearly all actives have a fitted effect of over 45% in size)
Chain of Thyrotropin receptor (Homo sapiens) (P16473 whole entry, looked up): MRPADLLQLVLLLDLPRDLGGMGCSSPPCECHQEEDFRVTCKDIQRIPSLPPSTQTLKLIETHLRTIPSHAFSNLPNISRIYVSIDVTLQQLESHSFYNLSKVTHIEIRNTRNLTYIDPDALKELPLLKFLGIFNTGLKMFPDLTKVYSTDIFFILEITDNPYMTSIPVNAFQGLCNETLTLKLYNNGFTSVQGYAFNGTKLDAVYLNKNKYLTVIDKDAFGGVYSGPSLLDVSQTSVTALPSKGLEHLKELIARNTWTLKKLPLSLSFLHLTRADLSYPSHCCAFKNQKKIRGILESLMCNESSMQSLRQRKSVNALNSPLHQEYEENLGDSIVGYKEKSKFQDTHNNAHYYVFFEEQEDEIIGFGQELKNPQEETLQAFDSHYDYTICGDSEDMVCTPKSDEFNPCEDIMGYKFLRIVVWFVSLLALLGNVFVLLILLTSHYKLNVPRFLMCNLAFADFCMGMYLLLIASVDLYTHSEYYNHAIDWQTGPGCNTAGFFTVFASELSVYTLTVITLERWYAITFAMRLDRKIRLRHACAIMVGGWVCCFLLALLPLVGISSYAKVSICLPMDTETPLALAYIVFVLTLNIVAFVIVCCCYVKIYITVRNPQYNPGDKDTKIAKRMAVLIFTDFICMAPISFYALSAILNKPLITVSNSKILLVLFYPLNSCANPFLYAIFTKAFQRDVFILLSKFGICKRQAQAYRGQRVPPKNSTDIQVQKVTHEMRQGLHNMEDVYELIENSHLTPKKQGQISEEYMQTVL
In short: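 Cell line HEK293 with TSHR; density 800/well. Exposure 30 min RT. Readout HTRF cAMP (cAMP-d2/anti-cAMP-cryptate), 1 h RT before reading.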

[11] = qHTS assay to identify small molecule agonists of the hypoxia (HIF-1) signaling pathway - cell viability counter screen (AID 1224844; calls by dose curve; also: nearly all actives have a fitted effect of over 50% in size)
In short: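 HRE-bla ME-180 cells in medium with 0.5% dialyzed FBS were preincubated 5 hrs at 37C, exposed to compounds for 17 hrs, then viability was read as CellTiter-Glo luminescence after 30 min at room temperature, in the reporter wells.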

[12] = qHTS assay to identify small molecule agonists of H2AX (AID 1224845; active = well fitted activation curve with a large enough effect in the signal ratio in the repeat runs, not every such curve was filed as active; the % refers to the signal ratio)
In short: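 Wild-type CHO-K1 cells plated overnight, then exposed 3 hr at 37C to compounds at 15 concentrations (0.76% DMSO). Lysed, then HTRF anti-pH2AX(S139)-cryptate/anti-H2AX-d2 detection after 24 hr at room temperature; emissions 665 and 620 nm.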

[13] = qHTS assay to identify small molecule agonists of the hypoxia (HIF-1) signaling pathway (AID 1224846; active = well fitted activation curve with a large enough effect in the signal ratio in the repeat runs, not every such curve was filed as active; the % refers to the signal ratio)
In short: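 HRE-bla ME-180 cells (beta-lactamase reporter under hypoxia response element) were plated at 2,000 cells/well in medium with 0.5% dialyzed FBS, rested 5 hrs, then given compounds in DMSO for 17 hrs at 37C, 5% CO2. Reporter induction was read with CCF4-AM FRET substrate.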

[14] = qHTS assay to identify small molecule agonists of H2AX - cell viability counter screen (AID 1224847; calls by dose curve; also: top concentration of the series differs between compounds; nearly all actives have a fitted effect of over 30% in size)
In short: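 Cytotoxicity counter screen in wild-type CHO-K1 cells: a 3 hr compound treatment at 37C across 15 concentrations, followed by CellTiter-Glo luminescence to gauge viable cells.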

[15] = qHTS assay to identify small molecule antagonists of the estrogen related receptor (ERR) signaling pathway from Tox21 library (AID 1224848); also: nearly all actives have a fitted effect of over 50% in size
In short: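 Screening used an ERR reporter line supplied by NTP, exposed for 18 h at 37 C to library compounds delivered in DMSO. Signal was luciferase luminescence developed with ONE-Glo at room temperature for 30 min.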

[16] = qHTS assay to identify small molecule agonists of the estrogen related receptor (ERR) signaling pathway from Tox21 library (AID 1224849; calls by dose curve; also: nearly all actives have a fitted effect of over 15% in size); conditions: ERR reporter cell line, ONE-Glo luciferase, 18 h; at 92.4 µM (top of the series) unless noted
In short: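 ERR reporter cell line (NTP) seeded, rested 6 h at 37 C/5% CO2, then pinned with Tox21 compounds in DMSO. After 18 h at 37 C, ONE-Glo luciferase luminescence was read following 30 min at room temperature.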

[17] = qHTS RealTime-Glo MT Cell Viability Assay in HepG2 cells - 24 hour (AID 1224867); also: nearly all actives have a fitted effect of over 50% in size
In short: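 Tox21 10K library screened in qHTS format on HepG2 cells carrying RealTime-Glo reagents. Compounds were added after a 5 h preincubation, and the luminescent signal from continuous culture was measured repeatedly during 40 h treatment.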

[18] = A CellTox Green Cytotoxicity Assay to monitor cytotoxicity in HEK293 cells - 0 hour (AID 1224869); also: nearly all actives have a fitted effect of over 50% in size
In short: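 HEK293 cells premixed with CellTox Green dye were seeded at 600 cells/well and left 5 h at 37 C/5% CO2 before pin transfer of 23 nL compound in DMSO. Fluorescence from dye bound to dead-cell DNA was read during 40 h treatment.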

[19] = qHTS RealTime-Glo MT Cell Viability Assay in HepG2 cells - 40 hour (AID 1224870); also: nearly all actives have a fitted effect of over 50% in size
In short: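 HepG2 cells mixed with RealTime-Glo MT reagents (NanoLuc plus cell-permeant prosubstrate) were seeded at 600 cells/well, incubated 5 h at 37 C/5% CO2, then pinned with compounds in DMSO; nonlytic luminescence tracked viability during 40 h treatment.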

[20] = qHTS RealTime-Glo MT Cell Viability Assay in HEK293 cells - 32 hour (AID 1224868)
In short: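 Luminescence generated by NanoLuc from substrate produced by living HEK293 cells served as the viability signal. Each value reflects the reading at its stated time point during continuous 40 h compound exposure at 37 C.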
% is scaled to controls: 0 for no effect and ±100 for the full control effect.

C=Cc1ccc(OC(C)=O)cc1
inactive: Potency [1] | Potency [2] | Potency [3] | Potency [4] | Potency [5] | Potency [6] | Potency [7] | Potency [8] | Potency [9] | Potency [10] | Potency [11] | Potency [12] | outcome [13] | Potency [14] | Potency [15] | activity change, positive = activation [16] 12.7% | Potency [17] | Potency [18] | Potency [19]

COc1ccc(/C=C/C(=O)c2ccc(OC)cc2OC)cc1
inactive: Potency [1] | Potency [3] | Potency [4] | Potency [5] | Potency [7] | Potency [8] | Potency [9] | Potency [10] | Potency [11] | Potency [12] | outcome [13] | Potency [14] | activity change, positive = activation [16] -32.9% [at 42.5 µM] | Potency [20] | Potency [18] | Potency [19]
active: Potency [2] 17.4 µM | Potency [6] 21.1 µM

CC(=O)Oc1cccc(O)c1
inactive: Potency [1] | Potency [2] | Potency [3] | Potency [4] | Potency [5] | Potency [6] | Potency [7] | Potency [8] | Potency [9] | Potency [10] | Potency [11] | Potency [12] | outcome [13] | Potency [14] | Potency [15] | activity change, positive = activation [16] 5.58% [at 42.5 µM] | Potency [20] | Potency [18] | Potency [19]

O=C(Oc1ccccc1)c1ccc2ccccc2c1O
inactive: Potency [1] | Potency [3] | Potency [4] | Potency [5] | Potency [7] | Potency [8] | Potency [11] | Potency [12] | outcome [13] | Potency [15] | Potency [17] | Potency [20] | Potency [19]
active: Potency [2] 2.52 µM | Potency [6] 54.5 µM | Potency [9] 9.69 µM | activity change, positive = activation [16] 116%

O=C1CC[C@@H](C(=O)O)N1
inactive: Potency [1] | Potency [2] | Potency [3] | Potency [4] | Potency [5] | Potency [6] | Potency [7] | Potency [8] | Potency [9] | Potency [10] | Potency [11] | Potency [12] | outcome [13] | Potency [14] | Potency [15] | activity change, positive = activation [16] 3.84% [at 42.5 µM] | Potency [17] | Potency [20] | Potency [18] | Potency [19]

CC(C)CC(O)CC(C)C
inactive: Potency [1] | Potency [2] | Potency [3] | Potency [4] | Potency [5] | Potency [6] | Potency [7] | Potency [8] | Potency [9] | Potency [10] | Potency [11] | Potency [12] | outcome [13] | Potency [15] | activity change, positive = activation [16] 2.06% | Potency [17] | Potency [20] | Potency [19]

COC(OC)OC
inactive: Potency [1] | Potency [2] | Potency [3] | Potency [4] | Potency [5] | Potency [6] | Potency [7] | Potency [10] | Potency [11] | Potency [12] | outcome [13] | Potency [14] | Potency [17] | Potency [20] | Potency [18] | Potency [19]
